Where “and” joins values, the source holds several entries; their conditions need not be identical. Equal entries are not always repeated. Results filed as inconclusive are left out. The source holds several records for some structures; these can differ, active in one and inactive in another. Calls of active or inactive are those of the source. The calls were made as follows: active = hit-call score of the fitted dose curve at least 0.9, where 1 is the maximum; inconclusive = response in the unintended direction; inactive = score below 0.9.

Usually AC50 stands for the concentration at which the activity in the assay is half-maximal.

Sequence of Bile acid receptor (Homo sapiens) (Q96RI1 whole entry, looked up, the tested form may be a part): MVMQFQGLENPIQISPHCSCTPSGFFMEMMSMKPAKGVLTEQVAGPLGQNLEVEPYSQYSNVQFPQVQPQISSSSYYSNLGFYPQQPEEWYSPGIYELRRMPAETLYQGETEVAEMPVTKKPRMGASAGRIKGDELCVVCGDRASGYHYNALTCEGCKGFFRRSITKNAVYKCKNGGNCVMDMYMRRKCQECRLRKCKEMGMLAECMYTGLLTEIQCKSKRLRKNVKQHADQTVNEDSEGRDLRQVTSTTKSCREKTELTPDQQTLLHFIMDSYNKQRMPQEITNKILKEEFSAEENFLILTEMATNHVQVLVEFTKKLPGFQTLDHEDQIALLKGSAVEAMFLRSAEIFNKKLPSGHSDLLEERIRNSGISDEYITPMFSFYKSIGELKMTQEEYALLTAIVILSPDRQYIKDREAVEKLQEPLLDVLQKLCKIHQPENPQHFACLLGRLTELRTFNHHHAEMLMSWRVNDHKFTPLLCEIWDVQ

One test has as its target Bile acid receptor (Homo sapiens) (UniProt Q96RI1). The experiment in a line: OT_FXR_FXRSRC1_0480: Odyssey Thera (OT) 8-hour HEK293T Protein-Complementation Assay for Farnesoid X receptor/SRC-1 Co-activator (AID 2283383). In a few lines: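 Co-activator recruitment to FXR was measured in living HEK293T cells, where interaction of the two fused partners restored an active fluorescent reporter. Signal gain after 8 h treatment was referenced to DMSO.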
`O=c1ccc2ccccc2o1`: the compound was called inactive.

`CCCCCCCCCCCO`: the outcome was inactive. Still for that read-out and setting: next, `Cc1cccc2ccccc12`: “inactive”.

Turning to `CCCCCCCCOc1ccc(C(=O)c2ccccc2)c(O)c1`, the result was inactive. For the compound `Cc1ncc(CO)c(CO)c1O`, the compound was classed as inactive. The same measure, in the same setting: next, `CCCCCCCCCCCCO`: “inactive”. As to `Cc1cc2c(cc1C(F)(F)F)N(C(=O)Nc1ccc(Oc3cccnc3C)nc1)CC2`, the AC50 was 19.1 µM (active).

Regarding `OC12N=C(c3ccccc3)SC1Cc1cc(Cl)ccc12` (stereo unspecified), the AC50 is 71.7 µM (active). Turning to `Cc1ccc2oc(CN(Cc3ccccc3)C(=O)Nc3c(F)cc(F)cc3F)c(-c3ccc(Cl)cc3)c2c1`, the call was inactive.

As for `CC(C)(c1cc(Br)c(O)c(Br)c1)c1cc(Br)c(O)c(Br)c1`, the concentration at half-maximal activity (AC50) was 70 µM (active). `COc1cccc([C@H](O)C2CCN(CCc3ccc(F)cc3)CC2)c1OC`: the compound was called inactive. On to `C[C@]12CC[C@@H]3c4ccc(O)cc4CC[C@H]3[C@@H]1CCC2=O`, for which the result was inactive. With `O=C(OCCCCCCOC(=O)c1ccccc1)c1ccccc1`, the AC50 is 50 µM (active). `CCCC(=O)OCCC(C)C`: the compound was called inactive. Consider `CCN(Cc1cccnc1)C(=O)c1cccc(Cl)c1[C@]1(C)C(=O)N(Cc2ccc(OC)cc2OC)c2ccc(Cl)cc21`, for which the AC50 was 0.278 µM (active). Still for that read-out and setting: to `CCCCOC(=O)CC(CC(=O)OCCCC)(OC(C)=O)C(=O)OCCCC` belongs 9.51 µM (active). For the compound `Cc1ccc(C(C)C)cc1`, the compound was classed as inactive. Same read-out and setting: next, `CCN(Cc1cccc(S(=O)(=O)O)c1)c1ccc(C(=C2C=CC(=[N+](CC)Cc3cccc(S(=O)(=O)O)c3)C=C2)c2ccccc2S(=O)(=O)[O-])cc1`: “inactive”; `Cc1cn([C@H]2C[C@H](N=[N+]=[N-])[C@@H](CO)O2)c(=O)[nH]c1=O`: “inactive”. On the same count and under the same terms, to `CC/C(=C(/CC)c1ccc(O)cc1)c1ccc(O)cc1` belongs “inactive”.

A further test has the same target. Kind of test: OT_FXR_FXRSRC1_1440: Odyssey Thera (OT) 24-hour HEK293T Protein-Complementation Assay for Farnesoid X receptor/SRC-1 Co-activator (AID 2283384). The procedure, abridged:
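Cell-based binding reporter: interaction of FXR with SRC-1 brings reporter fragments together, giving a fluorescence signal read 24 h after dosing of HEK293T cells.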
For the compound `CCCCCCCCCCCO`, the compound was called inactive. Same read-out and setting: next, `CCCCCCCCOc1ccc(C(=O)c2ccccc2)c(O)c1`: “inactive”; `Cc1ncc(CO)c(CO)c1O`: “inactive”; `CCCCCCCCCCCCO`: “inactive”.

On to `Cc1cc2c(cc1C(F)(F)F)N(C(=O)Nc1ccc(Oc3cccnc3C)nc1)CC2`, for which the half-maximal activity concentration (AC50) is 4.55 µM (active).

With `OC12N=C(c3ccccc3)SC1Cc1cc(Cl)ccc12` (stereo unspecified), the concentration at half-maximal activity (AC50) was 31.4 µM (active). As for `Cc1ccc2oc(CN(Cc3ccccc3)C(=O)Nc3c(F)cc(F)cc3F)c(-c3ccc(Cl)cc3)c2c1`, the result was inactive.

`COc1cccc([C@H](O)C2CCN(CCc3ccc(F)cc3)CC2)c1OC`: the call was inactive.

As to `CCO[Si](CCCNC(N)=O)(OCC)OCC`, the outcome was inactive.

In the case of `Oc1ccccc1`, the call was inactive. Turning to `C[C@]12CC[C@@H]3c4ccc(O)cc4CC[C@H]3[C@@H]1CCC2=O`, the AC50 was 22.6 µM (active) and 35.9 µM (active) and 30 µM (active); the call was inactive. In the case of `O=C=NCCCCCCN=C=O`, the result was inactive.

As for `O=C(OCCCCCCOC(=O)c1ccccc1)c1ccccc1`, the outcome was inactive. Same read-out and setting: to `O=C(O)c1ccccc1C(=O)OCc1ccccc1` belongs “inactive”; to `CCCC(=O)OCCC(C)C`, “inactive”.

Consider `OCCO`, for which the outcome was inactive. With `CCN(Cc1cccnc1)C(=O)c1cccc(Cl)c1[C@]1(C)C(=O)N(Cc2ccc(OC)cc2OC)c2ccc(Cl)cc21`, the AC50 is 0.59 µM (active). For `CCCCOC(=O)CC(CC(=O)OCCCC)(OC(C)=O)C(=O)OCCCC`, the compound was called inactive. For the compound `CC(C)(C)c1cc(/C=C2\SC(N)=NC2=O)cc(C(C)(C)C)c1O`, the AC50 was 50 µM (active). Take `CC/C(=C(/CC)c1ccc(O)cc1)c1ccc(O)cc1`: the result was inactive.

These data come from PubChem BioAssay (EPA / NIEHS).
